Source: PubChem BioAssay
Most compounds without a hit are left out; they make up all but 2.9% or so of the library.
FXN GAA850 act: activators of GAA850 frataxin (FXN) promoter. HEK293 lucGAA850 FXN promoter luciferase reporter, 24 h; percent of 10 µM SAHA response. activation, % at 6 µM. hit rate 0.56% among 360,000;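 active means activation above the average of all compounds screened plus 3 SD, cutoff fixed separately per campaign, cut at about 7.5% in these data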;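 further: 0% = DMSO wells and 100% = 10 µM SAHA wells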
SMARCA2 activ: activators of SMARCA2 function; MG213 cells, MMTV-luciferase reporter, dexamethasone, overnight; activation, % at 9.1 µM; hit rate 1% among 370,000; AID 652017; in the data active means activation above about 7.8%;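 further: 0% = vehicle wells and 100% = reference activator wells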
proKLK7 act: activates the human kallikrein-7 zymogen. P49862. purified proKLK7, EDANS-DABCYL substrate fluorescence; 100% is mature enzyme control, 0% vehicle. activation, % at 7 µM. hit rate 0.9% among 370,000. AID 652039;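 active means activation above the mean of all tested compounds plus 3 SD, computed per campaign excluding outliers beyond control limits, cut at about 13% in these data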
Target sequence (P49862 whole entry, looked up): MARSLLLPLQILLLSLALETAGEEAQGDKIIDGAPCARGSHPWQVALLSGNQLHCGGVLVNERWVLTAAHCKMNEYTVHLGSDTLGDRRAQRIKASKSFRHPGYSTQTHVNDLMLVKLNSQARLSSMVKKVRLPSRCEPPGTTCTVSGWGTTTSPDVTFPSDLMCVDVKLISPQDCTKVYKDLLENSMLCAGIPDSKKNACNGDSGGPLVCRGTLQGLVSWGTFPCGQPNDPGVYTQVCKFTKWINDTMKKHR
FAS-TE inh: inhibitors of human fatty acid synthase thioesterase domain; AID 602261; hit rate 0.67% among 360,000; recombinant FAS-TE, OMFH fluorogenic substrate, fluorescence endpoint; inhibition, % at 15 µM; P49327;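 active means compounds whose normalised, plate-corrected inhibition of enzyme fluorescence in the single-dose primary screen is 50% or more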;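 further: 0% = DMSO with enzyme and 100% = substrate without enzyme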
FAS-TE inh conf: FAS thioesterase (human) inhibition, confirmation. shares compounds with FAS-TE inh. recombinant FAS-TE, OMFH fluorogenic substrate, fluorescence. inhibition, % at 15 µM. hit rate 45% among 2,300;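 active means compounds inhibiting the enzyme by at least 50% at 15 µM in any one of the replicates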;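 further: 0% = enzyme with DMSO only and 100% = wells lacking enzyme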
Active calls of the source: *; · = no result shown.

SMILES	FXN GAA850 act	SMARCA2 activ	proKLK7 act	FAS-TE inh	FAS-TE inh conf
S=C1NCN(Cc2cccnc2)CN1c1cccc(Cl)c1	-1	-2	0	-9	·
Cn1ncc(Br)c1N1C(=O)CCC1=O	1	-2	0	-3	·
Fc1cccc(NCc2cn3ccccc3n2)c1	4	4	0	-2	·
Cc1cccc(C(=O)Oc2ccccc2/C=N/NC(=O)c2ccc(NC(=O)C(C)(C)C)cc2)c1	2	3	-1	66*	18
CCOC(=O)[C@H]1[C@H]2COc3ccc(C)cc3[C@@H]2N2C(=O)c3ccc(Cl)cc3NC(=O)[C@@]12C	-8	0	0	17	·
CCOC(=O)c1ccc(-c2c(-c3ccc(OC)cc3)oc(=O)c3cc(OC)c(OC)cc23)cc1F	-2	2	1	58*	6
CC(C)[C@H](NC(=O)OC(C)(C)C)c1nnc(S(=O)(=O)Cc2c(F)cccc2Cl)o1	-19	-12	0	83*	82*
C[C@@]12C(=O)Nc3ccc(Br)cc3C(=O)N1[C@H]1c3cc(Br)ccc3OC[C@@H]1[C@@H]2c1ccccc1	-4	-1	-1	64*	23
Cc1nn(-c2ccccc2)c2c1C(c1ccc(Cl)cc1)N(c1ccccc1)C(=O)N2 (stereo unspecified)	0	0	0	27	·
CC(NC(=O)C12CC3CC(CC(C3)C1)C2)C(=O)N/N=C/C1=C(N2CCOCC2)C(=C\c2cccc([N+](=O)[O-])c2)/CC1 (stereo unspecified)	3	-6	0	89*	12
Cc1coc(NC(=O)CSc2nc(-c3ccncc3)cc(C(F)(F)F)c2C#N)n1	2	1	0	55*	37*
C#CCN(C[C@H]1[C@H](OC(=O)NCc2ccccc2)[C@H](OC(=O)NCc2ccccc2)C[C@H]2C(=O)N(c3ccccc3)C(=O)[C@@H]12)S(=O)(=O)c1ccc(C)cc1	-1	-3	0	62*	20
CCOc1ccc(NC(=O)c2cc([N+](=O)[O-])ccc2N2CCOCC2)cc1	-1	-1	1	55*	65*
Cc1nc(SCC(=O)N(C)C2CCS(=O)(=O)C2)c(C#N)c(C)c1C (stereo unspecified)	1	-5	0	-7	·
Cc1ccc(C)c(N2CCN(S(=O)(=O)c3ccc4c(c3)CC(C)N4C(=O)C3CC3)CC2)c1 (stereo unspecified)	1	0	0	54*	7
CC(C)COc1ccc(C(=O)N/C(=C/c2cccc([N+](=O)[O-])c2)C(=O)O)cc1	2	-2	0	57*	59*
O=C(Nc1cccc(C(F)(F)F)c1)c1cccnc1NCCc1ccccc1	3	5	-2	53*	31
Cc1cccc(C2NC(=O)c3ccccc3N2)c1 (stereo unspecified)	1	3	0	-8	·
CN(C)S(=O)(=O)c1ccc(N2CCCC2)c(C(=O)Nc2nc3ccccc3s2)c1	0	1	0	4	·
Cc1cc(C)cc(-n2nc(C)cc2N)c1	-1	1	0	-6	·
COc1cccc(NC(=O)CN(C)C(=O)c2cccc(NS(=O)(=O)c3ccc(Br)cc3)c2)c1	2	-3	0	11	·
COc1cc(C2c3c(c(C)c(C)oc3=O)Oc3c(C)c(C)oc(=O)c32)ccc1OS(=O)(=O)c1ccc(C)cc1	0	0	0	84*	22
Cc1ccc(S(=O)(=O)N2CCN(C(=O)c3ccc(N4CCC(C)CC4)c([N+](=O)[O-])c3)CC2)cc1	-1	-1	1	54*	14
CC1S/C(=N\N=C\c2cccc([N+](=O)[O-])c2)N(C(C)(C)C)C1=O (stereo unspecified)	1	-6	0	54*	0
Cc1ccc(C(=O)Nc2cccc(S(=O)(=O)N3CCCCC3)c2)cc1[N+](=O)[O-]	2	4	0	53*	14
SMILES	FXN GAA850 act	SMARCA2 activ	proKLK7 act	FAS-TE inh	FAS-TE inh conf
O=C(c1ccc(Cl)cc1Cl)N1CCOCC1	0	2	0	-7	·
CC[C@@H](C)[C@H](NC(=O)OC(C)(C)C)c1nnc(S(=O)(=O)Cc2cc(C)ccc2C)o1	-3	-5	1	73*	79*
CCCNC(=O)C[C@H]1CC[C@H]2[C@@H](COc3ccc(NC(=O)Nc4ccc(C#N)cc4)cc3C(=O)N2C)O1	·	-4	0	·	·
COc1ccc(-c2cc(-c3ccc(O)cc3)nc(N)c2C#N)cc1	2	-2	-145	57*	34
COc1cccc(C2/C(=C(/O)c3cnn(-c4ccccc4)c3C)C(=O)C(=O)N2CCN(C)C)c1OC (stereo unspecified)	1	0	0	-6	·
Cc1ccccc1CS(=O)(=O)c1nnc([C@H](CC(C)C)NC(=O)OC(C)(C)C)o1	-2	-11	0	52*	55*
O=C(CC(C(=O)O)N1CCOCC1)Nc1ccc(Cl)cc1 (stereo unspecified)	-1	-2	0	-4	·
CC1(C(=O)NS(=O)(=O)Cc2cccc(Cl)c2)CCN1C(=O)C1(c2ccc(Cl)cc2)CC1 (stereo unspecified)	1	-5	0	6	·
CCOc1ccc(NC(=O)CSc2nnc(-c3ccoc3C)n2CC2CCCO2)cc1 (stereo unspecified)	-2	-4	0	-2	·
COc1cc(SC)ccc1C(=O)OC1CCOC1=O (stereo unspecified)	2	5	1	-4	·
COc1ccc(N(CC(=O)N/N=C/c2ccc(N(C)C)cc2)S(=O)(=O)c2ccccc2)cc1	0	-1	-5	12	·
CC(C(=O)Nc1ccc(C(F)(F)F)cc1)N(C)CC(=O)N1CCN(Cc2ccccc2)CC1 (stereo unspecified)	3	-3	0	0	·
CCCCOC(=O)Oc1ccc2c(=O)c(Oc3cc(C)cc(C)c3)coc2c1	2	-2	4	14	·
Cc1cc(NC(=O)CSc2nc3sc4c(c3c(=O)n2C)CCCC4)no1	2	-1	0	-12	·
O=C(NCc1ccccc1)/C(=C/c1cccc([N+](=O)[O-])c1)NC(=O)c1ccco1	0	-2	0	69*	79*
Cc1ccccc1-n1c(SCC(=O)c2c(N)n(C)c(=O)n(C)c2=O)nc2sc3c(c2c1=O)CCCC3	2	0	0	90*	32
C[C@H](Cc1ccccc1)Nc1ncnc2c1ncn2[C@@H]1O[C@H](CO)[C@@H](O)[C@H]1O	7	3	0	-4	·
Cn1c(=O)c2[nH]c(COc3ccc(C(C)(C)C)cc3)nc2n(C)c1=O	-2	·	·	69*	70*
COc1ccc(OCC(O)CN2CCCC2)cc1 (stereo unspecified)	0	0	0	-5	·
O=[N+]([O-])c1cccc(/C=C/c2ccccn2)c1	3	1	0	6	·
FC(F)(F)c1ccc(-c2cccc3c2C2CC3CCN2)cc1 (stereo unspecified)	-1	-1	0	-5	·
COc1ccc(/C=C(\NC(=O)c2ccc([N+](=O)[O-])cc2)C(=O)NCCCn2ccnc2)cc1	0	-2	0	74*	81*
C/C(=N\Nc1nccnc1Cl)c1ccc(Br)cc1	5	2	0	6	·
COc1ccc(NC(=O)C2C(c3ccc4c(c3)OCO4)=Nc3ccccc3N2C(=O)c2cccc(C(F)(F)F)c2)cc1 (stereo unspecified)	·	6	-13	·	·
O=C1c2cccc3c(N4CCOCC4)c([N+](=O)[O-])cc(c23)C(=O)N1c1cccc2ccccc12	1	1	0	77*	25
